Rab9 prom act = Rab9 promoter activation; Huh7 Rab9 promoter-luciferase reporter, luminescence, 24 h; Potency, µM (top dose mostly 9.22 µM), for the others: at the highest dose activation, negative = inhibition, usual class: activators; actives 2.8% (n = 320,000); also: % of control where 0% means no effect; nearly all actives have a fitted effect of over 60% in size
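Huh7 cells stably carrying a Rab9 promoter-luciferase reporter, 1500 cells per well in OP-MEM I with 10% FBS, treated with compound 24 hours at 37C. Luciferase activity read by luminescence after 10 minutes with Amplite reagent.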
FLuc modulator = firefly luciferase modulation, counter-screen for miR-21 project; Potency, µM (top dose mostly 57.5 µM), inactives show top-dose activity change, negative = inhibition, usual class: inhibitors; AID 588342; actives 6.9% (n = 360,000); purified FLuc, Km substrates, luminescence inhibition;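 also: plate controls were vehicle for no effect and reference inhibitor for full effect; nearly all actives have a fitted effect of over 55% in size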
Target sequence (P08659 whole entry, looked up): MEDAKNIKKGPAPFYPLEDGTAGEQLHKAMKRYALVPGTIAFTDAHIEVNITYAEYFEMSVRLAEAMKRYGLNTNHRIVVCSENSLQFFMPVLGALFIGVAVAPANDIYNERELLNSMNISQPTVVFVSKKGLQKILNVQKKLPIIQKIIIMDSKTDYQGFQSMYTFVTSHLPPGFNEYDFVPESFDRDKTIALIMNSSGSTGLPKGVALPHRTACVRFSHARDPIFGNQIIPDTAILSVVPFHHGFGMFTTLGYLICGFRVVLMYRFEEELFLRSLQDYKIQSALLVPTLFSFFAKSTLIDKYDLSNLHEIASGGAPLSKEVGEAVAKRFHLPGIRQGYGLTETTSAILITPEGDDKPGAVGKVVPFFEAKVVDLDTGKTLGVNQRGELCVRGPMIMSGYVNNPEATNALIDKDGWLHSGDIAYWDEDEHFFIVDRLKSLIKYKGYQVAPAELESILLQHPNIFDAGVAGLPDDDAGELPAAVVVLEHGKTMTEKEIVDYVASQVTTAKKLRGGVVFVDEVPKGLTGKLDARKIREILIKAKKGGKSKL
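Purified P. pyralis luciferase (10nM final) with 10uM D-luciferin and 10uM ATP (Km levels) in 50mM Tris acetate pH 7.5, 10mM Mg acetate, 0.01% Tween-20, 0.05% BSA; qHTS 6-point titration, ~60 µM downward; luminescence read.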
ELG1 genotoxic = inducers of genotoxicity in HEK293T ELG1-luciferase cells. Potency, µM (series often up to 46 µM), for the others: top-dose activity change, positive = activation, actives largely listed as activators. AID 504466. actives 1.3% (n = 330,000). HEK293T ELG1-luciferase reporter, luminescence, 16 h; also: % of control where 0% means no effect; nearly all actives have a fitted effect of over 60% in size
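Genotoxicity was scored as increased ELG1-luciferase reporter signal, measured by ONE-Glo luminescence (30 min, room temperature). Compound or vehicle exposure of the HEK293T reporter cells lasted 16 hr at 37°C.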
ELG1 repair inh = blocks ELG1-dependent DNA repair in HEK293T cells; actives 2.3% (n = 330,000); HEK293T ELG1-luciferase reporter, luminescence, 16 h; DNA damage induced by 5-fluorouridine; Potency, µM (series often up to 46.1 µM), for the others: at the highest dose activity change, negative = inhibition, usual class: inhibitors; also: % is scaled to controls: 0 for no effect and ±100 for the full control effect; nearly all actives have a fitted effect of over 55% in size
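In this reporter screen, reduction of luminescence relative to DMSO vehicle indicated activity. Compounds and 5-fluorouridine were added together to 2,000 cells per well, incubated for 16 hr at 37 °C, then developed with ONE-Glo.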
SMN2 splice enh = enhancers of SMN2 splice variant expression. HEK293 SMN2-luciferase splicing reporter, luminescence, 30-36 h. actives 2.8% (n = 210,000). Potency, µM (highest dose often 46.1 µM), without a hit: at the top dose activity change, positive = activation, most hits filed as activators. AID 1458; also: % of control where 0% means no effect; nearly all actives have a fitted effect of over 55% in size
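HEK293 cells carry an SMN2 minigene-luciferase reporter in which exon 7 inclusion puts luciferase in frame. Cells were seeded at 2000 cells/well, attached for 10-12 hours, then exposed to compounds for 30-36 hours at 37C before ONE-Glo luminescence.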
NPC1 prom act = activators of NPC1 promoter. actives 2.4% (n = 320,000). Huh7 NPC1 promoter luciferase reporter, 24 h. AID 485313. Potency, µM (top dose mostly 9.22 µM), for inactives: at the highest dose activation, actives largely listed as activators; also: % of control where 0% means no effect; nearly all actives have a fitted effect of over 60% in size
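Huh7 reporter cells (NPC1 promoter driving luciferase) are dosed with compound for 24 h at 37 °C, 5% CO2; luciferase detection reagent is then added and luminescence measured after 10 min at ambient temperature.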
The depositor's hits bear a star; ? = inconclusive; . = not tested or not shown; ! = not active in a repeat; [ ] = another dose, or the depositor's remark. Compounds with a hit are over-represented: about 9.4% of the library has one in this group of screens. Calls follow the shape of the dose curve; as a rule, active = well fitted curve in the direction sought with a large enough effect; inconclusive = small, poorly fitted or top-dose-only effect, or another doubt; inactive = no such curve, though single readings can be large; an effect the other way counts as inactive or inconclusive. Potency is read from the fitted curve at half-maximal effect.

SMILES	Rab9 prom act	FLuc modulator	ELG1 genotoxic	ELG1 repair inh	SMN2 splice enh	NPC1 prom act
NNC(=O)c1cccc(COc2ccccc2Br)c1	0.89µM*	7.6µM*	?	?	13µM*	0.35µM*
COC(=O)c1sccc1S(=O)(=O)N(CC(=O)NCc1ccccc1)c1ccc(C)cc1	.	4%	.	.	.	.
CN(Cc1ccc(F)cc1)C(=O)CCc1nnc(-c2ccccc2)o1	?	17µM*	?	?	.	?
Cc1cc(NC(=O)COc2ccccc2C)no1	3.2µM*	17µM*	?	?	.	3.2µM*
Cc1cc(N2CCC(C(=O)N3CCN(c4cccc(C)c4C)CC3)CC2)n2ncnc2n1	-3%	1%	2%	21µM*	-29%	11%
C/C(=N\NC(=O)c1ccoc1C)c1ccc(Br)s1	4%	-4%	?	?	.	-3%
Cc1ccc2nc(-c3ccc(N)cc3)sc2c1S(=O)(=O)O	.	.	.	.	14µM*	.
O=C1CC(c2ccccc2)=Nc2ccccc2N1	27%	-12%	-2%	?	-8%	2%
CCc1sc(C(=O)Nc2ncccc2O)cc1C	2.2µM*	6µM*	?	?	.	1.6µM*
CCN1CCN(C(=O)c2cnn(-c3cccc(C)c3)c2C2CCN(C(=O)OC(C)(C)C)CC2)CC1	.	-4%	.	.	.	.
CN1C(=O)/C(=C/c2ccccc2Cl)Sc2ccc(C(=O)N3CCCC3)cc21	0%	?	0%[9.26 µM]	?	.	-2%
Cc1ccccc1-c1nnn(CC(=O)N2CCN(C(=O)c3ccco3)CC2)n1	-1%	0%	-7%	20%	.	-1%
COc1ccc([C@@H]2CC(=O)c3c(O)cc(O)cc3O2)cc1O	?	15µM*	?	?	7%[20.6 µM]	?
Cc1cccc(NS(=O)(=O)c2nnc(NC(=O)C3CCCCC3)s2)c1	3%	6.7µM*!	-3%	-4%	.	-3%
O=C(O)Cc1ccc(NC(=O)Nc2ccc(Br)cc2)cc1	-10%	6.7µM*	0%	17%	.	3%
CCc1ccc(NC(=O)C(=O)NCCc2sc(-c3ccc(OC)c(OC)c3)nc2C)cc1	.	-1%	.	.	.	.
c1ccc(-c2csc(-n3cccn3)n2)cc1	23%	27µM*	2%	?	1%	19%
COc1ccccc1NC(=O)CSc1nnc(NC(=O)C2CC2)s1	2%	?	3%	-27%	.	-2%
Cc1ccc(-n2nc3c(N4CCC(C(=O)NCCC(C)C)CC4)nnc(C)c3c2C)cc1	.	-7%	.	.	.	.
Cc1cnc(NC(=O)CCCNC(=O)c2ccc(Cl)cc2)s1	?	8.5µM*	?	?	.	26%
Cc1csc2ncc(C(=O)Nc3ccon3)c(=O)n12	12%	-8%	5%	22%	-4%	13%
Fc1ccc(-c2csc(Nc3ccccn3)n2)cc1	3.2µM*	1.5µM*	2.1µM*	?	.	3.5µM*
O=[N+]([O-])c1cccc(-c2nc(-c3cccs3)c(-c3cccs3)[nH]2)c1	3%	-9%	-4%	?	-60%	2%
CCn1ccc(C(=O)Nc2ccc(Cl)cn2)n1	4µM*	19µM*	?	?	?	3.2µM*
COc1ccc(C(=O)Nc2cccc(C(C)=O)c2)c(OC)c1OC	23%	12µM*	?	?	-3%	20%
SMILES	Rab9 prom act	FLuc modulator	ELG1 genotoxic	ELG1 repair inh	SMN2 splice enh	NPC1 prom act
COc1ccc(C(CC(=O)NCc2ccccc2Cl)N2Cc3ccccc3C2=O)cc1OC (stereo not given)	.	3%	.	.	.	.
COc1ccccc1NC(=O)N1CCCC1C(=O)NCc1ccccc1Cl (stereo not given)	3%	1%	-3%	-3%	.	-2%
Cc1cc(N)n2ncc(-c3ccccc3)c2n1	1.6µM*	9.5µM*	10µM*	?	16µM*	2.8µM*
O=C(CCCOc1ccccc1)N1CCN(c2ccccc2)CC1	2.8µM*	9.5µM*	9.2µM*	?	?	3.5µM*
N[C@H](C(=O)O)C1C(C(=O)O)C1C(=O)O (stereo not given in full)	.	.	.	.	14%	.
COc1ccc(N(CC(=O)NCc2ccccc2Cl)S(=O)(=O)c2c(C)[nH]c(=O)[nH]c2=O)cc1	.	-19%	.	.	4%	.
